This is an account of results in PubChem BioAssay (NCATS).

The nature of test [1]: Viability qHTS for spleen associated tyrosine kinase inhibitor (SYKi) naive MV4-11 cells (AID 1963823). Further: nearly all actives have a fitted effect of over 40% in size. The essentials: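 SYK inhibitor-naive MV4-11 cells, 500 per well, exposed to compounds for 72 hr at 37 C, 5% CO2. Viability read as CellTiter-Glo luminescence after 10 min at room temperature.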
Test [2] is described as follows: Viability qHTS for spleen associated tyrosine kinase inhibitor (SYKi) drug resistant MV4-11 cells (AID 1963824). Further: nearly all actives have a fitted effect of over 35% in size. The method in brief:
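SYK inhibitor-resistant MV4-11 AML cells, 500 per well, added to predispensed compounds and incubated 72 hr at 37 C, 5% CO2. Viability measured by CellTiter-Glo luminescence after 10 min at room temperature.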
(In qHTS, concentration-response curves come from the screen itself.)

The nature of test [3]: Quantitative highthroughput screen to assess conditional lethalithy of NOMO1 cells grown in RPMI1640 with untreated serum (RPMI+s) (AID 1963876). Further: nearly all actives have a fitted effect of over 35% in size. The essentials: (§1)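 Each medium arm—HPLM with 10% dialyzed FBS, or RPMI1640 with 5 mM glucose and 10% untreated or dialyzed FBS—was screened against an 11-point, 3-fold compound titration for 48 h at 37 °C, with CellTiter-Glo luminescence as endpoint.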

A short description of test [4]: Quantitative highthroughput screen to assess conditional lethalithy of SEM cells grown in RPMI1640 with unreated serum (RPMI+s) (AID 1963883). Further: nearly all actives have a fitted effect of over 35% in size. The essentials:
as §1

A short description of test [5]: Cellular viability qHTS for adrenocortical cancer (ACC) cell line NCI-H295R (AID 1963990). Further: nearly all actives have a fitted effect of over 60% in size. The essentials: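 Compound titrations (up to 46 uM final) are applied to NCI-H295R cultures for 48 h at 37C. Viable cell number is estimated by CellTiter-Glo signal, normalised to DMSO and doxorubicin controls.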
The nature of test [6]: Quantitative highthroughput screen to assess conditional lethalithy of NOMO1 cells grown in RPMI1640 with dialyzed fetal bovine serum (RPMI+ds) (AID 1963877). Further: nearly all actives have a fitted effect of over 30% in size. The essentials:
as §1

Test [7] in a line: Quantitative highthroughput screen to assess conditional lethalithy of NOMO1 cells grown in Human Plasma-Like Medium with dialyzed fetal bovine serum (HPLM+ds) (AID 1963878). Further: nearly all actives have a fitted effect of over 35% in size. The essentials:
as §1

A short description of test [8]: Quantitative highthroughput screen to assess conditional lethalithy of P12 Ichikawa cells grown in Human Plasma-Like Medium with dialyzed fetal bovine serum (HPLM+ds) (AID 1963879). Further: nearly all actives have a fitted effect of over 35% in size. As to conditions: Potency: viability. The essentials:
as §1

A short description of test [9]: Quantitative highthroughput screen to assess conditional lethalithy of P12 Ichikawa cells grown in RPMI1640 with dialyzed fetal bovine serum (RPMI+ds) (AID 1963880). Further: nearly all actives have a fitted effect of over 35% in size. The conditions noted are these: Potency: P12-Ichikawa viability. The method in brief:
as §1

The nature of test [10]: Quantitative highthroughput screen to assess conditional lethalithy of SEM cells grown in Human Plasma-Like Medium with dialyzed fetal bovine serum (HPLM+ds) (AID 1963882). Further: nearly all actives have a fitted effect of over 35% in size. The method in brief:
as §1

A short description of test [11]: Cellular viability qHTS for adrenocortical cancer (ACC) cell line SW-13 (AID 1963989). Further: nearly all actives have a fitted effect of over 65% in size. The conditions noted are these: SW-13 ACC cells viability, CellTiter-Glo, 48 h; activity (max response): active compounds read low. The essentials: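 48 h treatment, SW-13 in ITS/DMEM serum-free; doses up to 46 uM; readout CellTiter-Glo luminescence; curve fit four-parameter logistic.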

Test [12] can be described thus: Quantitative highthroughput screen to assess conditional lethalithy of P12 Ichikawa cells grown in RPMI1640 with untreated serum (RPMI+s) (AID 1963881). Further: nearly all actives have a fitted effect of over 35% in size. The conditions noted are these: Potency: viability. The essentials:
as §1

Test [13] is described as follows: Quantitative highthroughput screen to assess conditional lethalithy of SEM cells grown in RPMI1640 with dialyzed fetal bovine serum (RPMI+ds) (AID 1963884). Further: nearly all actives have a fitted effect of over 35% in size. The method in brief: as §1

“And” between values parts separate entries of the source, which are not always exact repeats. Identical values can stand only once. Inconclusive results are not listed. The source made the active and inactive calls. The call rests on the fitted dose curve; in most records, active means well fitted curve in the direction sought with a large enough effect; inconclusive means small, poorly fitted or top-dose-only effect, or another doubt; inactive means no such curve, though single readings can be large; an effect the other way counts as inactive or inconclusive.
Potency means the concentration at half of the fitted maximal effect.

In the case of `CNC(=O)Nc1ccc(-c2nc(N3CC4CCC(C3)O4)c3cnn(C4CCC5(CC4)OCCO5)c3n2)cc1`, the Potency was 74.2 nM (active) in test [1]; 0.166 µM (active) in [2]; 59 nM (active) in [3]; 41.8 nM (active) in test [4]; 282 nM (active) in test [5].
On to `COc1ccc(-c2ccc3ncc4c(c3c2)n(-c2ccc(N3CCNCC3)c(C(F)(F)F)c2)c(=O)n4C)cn1`, for which the Potency was 26.3 nM (active) in test [1]; 13 nM (active) and 16.4 nM (active) and 29.5 nM (active) in [2]; 469 nM (active) in test [6]; 148 nM (active) in [7]; 1050 nM (active) in test [8]; 187 nM (active) in test [9]. In addition, the Potency in test [10] was 74.3 nM (active); in test [11] it was 316 nM (active); in [5] it was 126 nM (active).
`O=c1[nH]nc(Sc2ncc([N+](=O)[O-])s2)n1-c1ccc2c(c1)OCCO2`: the Potency in test [1] is 2350 nM (active); in test [2], 2.35 µM (active); in test [6] it was 8330 nM (active); in test [7], 9350 nM (active); in [8] it was 14800 nM (active); in test [9], 9350 nM (active). For the same molecule, the Potency in [12] is 8330 nM (active); in [10], 8330 nM (active); in test [4], 7430 nM (active); in test [13], 8330 nM (active); in [11], 17800 nM (active); in [5], 6310 nM (active).
For `O=C(Nc1ncc(SCCN2CCCC2)s1)[C@]1(c2ccc(S(=O)(=O)C3CC3)cc2)C[C@@H]1C1CCCCC1`, the Potency in test [1] was 2590 nM (active); in test [2] it was 2.59 µM (active); in test [6], 23500 nM (active); in [7], 18700 nM (active).
Turning to `FC(F)(F)c1ccc(Nc2nc3ccc(Oc4ccnc(-c5ncc(C(F)(F)F)[nH]5)c4)cc3[nH]2)cc1`, the Potency was 1640 nM (active) in test [1]; 4.17 µM (active) in test [2]; 18700 nM (active) in test [4]; 16600 nM (active) in [13]; 22400 nM (active) in test [11]; 11200 nM (active) in [5]. The Potency result in test [3] was “inactive”.
